Measurements: the supplement of paper PMC7411054

Experiments:
Experiment in all cases: lowest phenotypically active concentration; higher = less potent
Conditions in all cases: treatment time: 24 h
A549-CANX-COX4 = test system: A549-CANX-COX4
Method in brief: (§1)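 Fifteen reporter lines derived from A549, HepG2 and WPMY1 cells by gene editing, carrying BFP for segmentation plus GFP and RFP/FusionRed markers, were exposed to 0.3, 1, 3 or 9 µM for 24 h in four wells each and imaged live. Live-cell features from each well were normalised to solvent control wells. A well set counted as deviating when ≥3 of 4 wells lay beyond the 95th percentile of control Euclidean distances, and as reproducible when the median replicate Pearson correlation exceeded the 95th percentile of non-replicates. Phenotypic activity was assigned only when both criteria were met.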

A549-TP53BP1-CLTA = test system: A549-TP53BP1-CLTA
Method in brief: as §1

HepG2-ACTB-RAB5A = test system: HepG2-ACTB-RAB5A
Method in brief: as §1

HepG2-TP53BP1-CLTA = test system: HepG2-TP53BP1-CLTA
Method in brief: as §1

WPMY1-CANX-COX4 = test system: WPMY1-CANX-COX4
Method in brief: as §1

WPMY1-TP53BP1-CLTA = test system: WPMY1-TP53BP1-CLTA
Method in brief: as §1

WPMY1-TUBA1B-RELA = test system: WPMY1-TUBA1B-RELA
Method in brief: as §1

Measured: lowest phenotypically active concentration

Cc1c2oc3c(C)ccc(C(=O)NC4C(=O)NC(C(C)C)C(=O)N5CCCC5C(=O)N(C)CC(=O)N(C)C(C(C)C)C(=O)OC4C)c3nc-2c(C(=O)NC2C(=O)NC(C(C)C)C(=O)N3CCCC3C(=O)N(C)CC(=O)N(C)C(C(C)C)C(=O)OC2C)c(N)c1=O (stereo unspecified) [Actinomycin D]
≤ 0.3 µM: all assays above

COc1cc2ncn(-c3cc(OCc4ccccc4C(F)(F)F)c(C(N)=O)s3)c2cc1OC
≤ 0.3 µM: HepG2-ACTB-RAB5A | HepG2-TP53BP1-CLTA | WPMY1-TUBA1B-RELA
1 µM: all other assays above

COc1cc([C@@H]2c3cc4c(cc3[C@@H](O[C@@H]3O[C@@H]5CO[C@@H](C)O[C@H]5[C@H](O)[C@H]3O)[C@H]3COC(=O)[C@H]23)OCO4)cc(OC)c1O [etoposide]
≤ 0.3 µM: A549-TP53BP1-CLTA | HepG2-TP53BP1-CLTA | WPMY1-TUBA1B-RELA
1 µM: all other assays above

Oc1ccc(Nc2nc(-c3ccc(Cl)cc3)cs2)cc1
9 µM: A549-TP53BP1-CLTA | WPMY1-TP53BP1-CLTA | WPMY1-TUBA1B-RELA
3 µM: A549-CANX-COX4 | WPMY1-CANX-COX4

Cc1ccc(S(=O)(=O)/C=C/C#N)cc1
9 µM: WPMY1-CANX-COX4

Cc1nc(NC(=O)N2CCC[C@H]2C(N)=O)sc1-c1ccnc(C(C)(C)C(F)(F)F)c1 [alpelisib]
1 µM: HepG2-ACTB-RAB5A
9 µM: A549-TP53BP1-CLTA | HepG2-TP53BP1-CLTA | WPMY1-TUBA1B-RELA
3 µM: all other assays above

CCCCC1C(=O)N(c2ccccc2)N(c2ccc(O)cc2)C1=O (stereo unspecified) [oxyphenbutazone]
9 µM: WPMY1-TUBA1B-RELA

CCN(CC)CCCC(C)Nc1ccnc2cc(Cl)ccc12 (stereo unspecified) [chloroquine]
3 µM: HepG2-ACTB-RAB5A | WPMY1-CANX-COX4
not listed: A549-CANX-COX4
9 µM: all other assays above

O=c1cc(-c2cccc3c2Sc2ccccc2S3)oc(N2CCOCC2)c1
3 µM: HepG2-ACTB-RAB5A | WPMY1-TP53BP1-CLTA
9 µM: HepG2-TP53BP1-CLTA | WPMY1-CANX-COX4

N#Cc1c(NC(=O)c2cccc3ccccc23)sc2c1CCCC2
≤ 0.3 µM: all assays above

CC[C@H](C)[C@H](NC(=O)OCc1ccccc1)C(=O)N[C@@H](CCC(=O)OC(C)(C)C)C(=O)N[C@@H](C)C(=O)N[C@H](C=O)CC(C)C
≤ 0.3 µM: all assays above

Nc1cc(C(F)(F)F)c(-c2cc(N3CCOCC3)nc(N3CCOCC3)n2)cn1 [buparlisib]
3 µM: HepG2-TP53BP1-CLTA | WPMY1-TP53BP1-CLTA | WPMY1-TUBA1B-RELA
1 µM: all other assays above

O=c1[nH]cc(F)c(=O)[nH]1 [5-Fluorouracil]
3 µM: A549-CANX-COX4 | HepG2-ACTB-RAB5A | HepG2-TP53BP1-CLTA
9 µM: A549-TP53BP1-CLTA | WPMY1-TP53BP1-CLTA
